This passage reports composite z-score and z-score results from PubChem BioAssay.

Assay [1] concerns Plasmodium falciparum Sir2 (PF13_0152, Sir2A). Description: Plasmodium falciparum Sir2A binding compounds – biochemical, small-molecule microarray, 635 nm fluorescence, primary screen (AID 1098).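 Also: score merges spot fluorescence intensity with its signal-to-noise ratio.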 The conditions noted are these: fluorescence 635 nm, higher = more signal.
A short description of assay [2]: probe aDKK1 binding to arrayed compounds – biochemical, biotinylated probe, 635/667 nm fluorescence, primary screen (AID 1099).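 Also: score merges 667nm spot fluorescence with signal to noise across triplicate slides.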 The conditions noted are these: small-molecule microarray, higher = more signal.
The nature of assay [3]: probe aCHRDL2 binding to arrayed compounds – biochemical, biotinylated probe, 635/667 nm fluorescence, primary screen (AID 1100). The conditions noted are these: small-molecule microarray, higher = more signal.
A short description of assay [4]: change in splice reporter luminescence, either direction, cell-based, HEK293, spliceosome inhibition project, primary screen (AID 1101).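 Also: HEK293 cells carrying a splicing-competent luciferase reporter gene; test concentration not given here.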 To be noted: HEK293 splicing luciferase reporter, 24 h, higher = more signal, called active from +8 up or from −8 down. (In general: Reporter assays use an easily measured gene product as a stand-in for the process of interest.)
Assay [5] deals with Fibroblast growth factor 10 (Homo sapiens) (UniProt O15520). The experiment in a line: compounds binding fibroblast growth factor 10 – biochemical, small-molecule microarray, 635 nm fluorescence, primary screen (AID 1102). To be noted: FGF10 binding, fluorescence 635 nm, higher = more signal.
Fibroblast growth factor 10 (Homo sapiens), sequence (O15520 whole entry, looked up): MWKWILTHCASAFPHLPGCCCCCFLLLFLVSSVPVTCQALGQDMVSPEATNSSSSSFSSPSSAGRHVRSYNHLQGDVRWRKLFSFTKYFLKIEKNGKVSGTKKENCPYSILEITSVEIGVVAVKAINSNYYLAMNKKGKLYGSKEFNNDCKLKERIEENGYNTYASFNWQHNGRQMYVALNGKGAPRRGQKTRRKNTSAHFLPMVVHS
The test system of assay [6] is glycogen synthase kinase-3 (GSK3A per assay name; protocol says GSK3B). Description: compounds binding glycogen synthase kinase-3 – biochemical, small-molecule microarray, 635 nm fluorescence, GSK3A, primary screen (AID 1103). Also: the record names both GSK3A and GSK3B. To be noted: fluorescence 635 nm, higher = more signal.
The target in assay [7] is Epidermal growth factor receptor (Homo sapiens) (UniProt P00533). Description: compounds binding epidermal growth factor receptor – biochemical, small-molecule microarray, 635 nm fluorescence, primary screen (AID 1104).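 Also: score merges 667 nm emission intensity with spot signal to noise over triplicate slides.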 The conditions noted are these: EGFR binding, higher = more signal.
Epidermal growth factor receptor (Homo sapiens), sequence (P00533 whole entry, looked up): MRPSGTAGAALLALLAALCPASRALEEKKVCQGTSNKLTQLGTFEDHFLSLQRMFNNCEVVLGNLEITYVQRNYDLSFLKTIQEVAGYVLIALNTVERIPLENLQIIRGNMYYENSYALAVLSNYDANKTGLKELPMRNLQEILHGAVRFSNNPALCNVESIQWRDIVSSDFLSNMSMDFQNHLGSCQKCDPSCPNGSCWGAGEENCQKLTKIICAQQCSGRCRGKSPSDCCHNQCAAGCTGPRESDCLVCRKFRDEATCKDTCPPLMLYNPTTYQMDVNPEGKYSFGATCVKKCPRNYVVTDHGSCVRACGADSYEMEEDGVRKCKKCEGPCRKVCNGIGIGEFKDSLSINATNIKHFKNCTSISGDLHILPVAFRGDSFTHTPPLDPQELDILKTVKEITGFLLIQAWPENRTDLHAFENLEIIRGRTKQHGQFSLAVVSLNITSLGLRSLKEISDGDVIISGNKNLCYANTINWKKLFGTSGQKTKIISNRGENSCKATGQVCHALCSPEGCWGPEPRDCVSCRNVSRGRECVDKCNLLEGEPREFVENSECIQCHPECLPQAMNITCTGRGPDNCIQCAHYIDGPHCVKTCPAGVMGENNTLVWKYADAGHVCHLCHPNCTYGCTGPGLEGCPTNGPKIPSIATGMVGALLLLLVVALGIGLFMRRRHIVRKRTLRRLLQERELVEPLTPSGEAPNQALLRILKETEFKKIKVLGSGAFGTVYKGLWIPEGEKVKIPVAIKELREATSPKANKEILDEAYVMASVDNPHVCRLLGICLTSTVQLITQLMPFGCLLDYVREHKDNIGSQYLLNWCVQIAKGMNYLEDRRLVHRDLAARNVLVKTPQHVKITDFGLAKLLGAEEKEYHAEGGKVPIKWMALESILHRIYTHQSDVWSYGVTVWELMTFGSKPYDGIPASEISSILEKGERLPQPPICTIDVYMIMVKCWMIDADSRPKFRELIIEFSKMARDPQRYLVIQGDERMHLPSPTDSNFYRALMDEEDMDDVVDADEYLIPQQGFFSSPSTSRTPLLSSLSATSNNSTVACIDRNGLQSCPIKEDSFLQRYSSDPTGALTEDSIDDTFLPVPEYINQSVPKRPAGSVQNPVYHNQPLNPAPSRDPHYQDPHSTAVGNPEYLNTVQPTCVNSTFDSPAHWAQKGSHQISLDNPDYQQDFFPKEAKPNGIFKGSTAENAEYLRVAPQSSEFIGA
For assay [8], the target named is Follistatin-related protein 3 (Homo sapiens) (UniProt O95633). The experiment in a line: compounds binding follistatin-related protein 3 – biochemical, small-molecule microarray, 635 nm fluorescence, primary screen (AID 1105).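 Also: score merges emission near 667 nm and signal to noise per printed spot across three slides.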 To be noted: FSTL3 binding, higher = more signal.
Follistatin-related protein 3 (Homo sapiens), sequence (O95633 whole entry, looked up): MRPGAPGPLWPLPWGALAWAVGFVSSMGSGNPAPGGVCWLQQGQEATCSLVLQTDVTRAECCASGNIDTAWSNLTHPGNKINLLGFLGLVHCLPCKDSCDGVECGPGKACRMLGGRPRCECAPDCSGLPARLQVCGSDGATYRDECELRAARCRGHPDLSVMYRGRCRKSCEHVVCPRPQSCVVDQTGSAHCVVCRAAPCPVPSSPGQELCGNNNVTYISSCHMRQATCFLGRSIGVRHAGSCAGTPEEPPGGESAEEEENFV
In assay [9] the target is Dickkopf-related protein 1 (Homo sapiens) (UniProt O94907). The experiment in a line: small molecules binding DKK1 protein – biochemical, small-molecule microarray, 635 nm fluorescence scan, primary screen (AID 1106).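 Also: score merges emission near 667 nm with signal to noise over three replicate slides.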 The conditions noted are these: higher = more signal.
Dickkopf-related protein 1 (Homo sapiens), sequence (O94907 whole entry, looked up): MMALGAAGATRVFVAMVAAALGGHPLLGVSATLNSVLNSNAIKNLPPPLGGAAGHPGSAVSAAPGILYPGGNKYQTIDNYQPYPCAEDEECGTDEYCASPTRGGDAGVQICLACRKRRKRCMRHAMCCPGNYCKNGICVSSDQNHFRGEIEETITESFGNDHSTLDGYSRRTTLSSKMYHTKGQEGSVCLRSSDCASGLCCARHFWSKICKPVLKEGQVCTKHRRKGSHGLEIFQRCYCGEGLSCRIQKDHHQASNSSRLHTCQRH
For assay [10], the system named is Inhibin beta A chain (activin A). The experiment in a line: small molecules binding activin A – biochemical, small-molecule microarray, 635 nm fluorescence scan, primary screen (AID 1107).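 Also: mouse activin A protein probed at 4.33 µg/mL on printed slides; score merges bound-protein fluorescence near 667 nm with spot signal-to-noise.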 To be noted: INHBA, higher = more signal.
Assay [11] relates to Human papillomavirus type 1a protein E7 (residues 44-93). The experiment in a line: small molecules binding HPV E7 44-93 – biochemical, small-molecule microarray, residues 44-93, 635 nm fluorescence, primary screen (AID 1108).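 Also: E7 fragment applied at 1 µg/mL in TBST for 1 h at 4 C; score combines spot fluorescence with its signal to noise ratio.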 The conditions noted are these: fluorescence 635 nm, higher = more signal.
Assay [12] can be described thus: hepatitis C replication reporter changes, two-sided – Huh7 cells, luciferase reporter, HCV replication inhibitor project, primary screen (AID 1109).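 Also: huh7 hepatoma cells harbouring a luciferase neomycin HCV replicon reporter; luciferase luminescence as measure of HCV replicon replication; test concentration not given here.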 To be noted: Huh7 HCV replicon luciferase reporter, 48 h; higher = more signal.
The target in assay [13] is Left-right determination factor 2 (Homo sapiens) (UniProt O00292). The experiment in a line: small molecules binding LEFTY2 protein – biochemical, small-molecule microarray, 635 nm fluorescence scan, primary screen (AID 1110). The conditions noted are these: higher = more signal.
Left-right determination factor 2 (Homo sapiens), sequence (O00292 whole entry, looked up): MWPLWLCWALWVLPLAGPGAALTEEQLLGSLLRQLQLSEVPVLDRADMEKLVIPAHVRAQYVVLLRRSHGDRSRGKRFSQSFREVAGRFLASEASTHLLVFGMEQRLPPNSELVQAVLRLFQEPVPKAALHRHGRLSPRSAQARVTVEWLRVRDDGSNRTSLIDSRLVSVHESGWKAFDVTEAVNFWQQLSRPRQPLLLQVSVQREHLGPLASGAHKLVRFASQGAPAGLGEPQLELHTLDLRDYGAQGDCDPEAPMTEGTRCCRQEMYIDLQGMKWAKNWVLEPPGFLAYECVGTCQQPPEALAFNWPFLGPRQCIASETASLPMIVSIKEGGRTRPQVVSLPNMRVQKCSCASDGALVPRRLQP
Assay [14] has as its target Calmodulin-1 (Homo sapiens) (UniProt P0DP23). Description: small molecules binding calmodulin-1 with EGTA – biochemical, small-molecule microarray, Cy5-labelled CALM1, profiling panel (AID 1111).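 Also: labelled calmodulin applied in Tris saline Tween buffer holding calcium plus EGTA and DTT.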 To be noted: Cy5-CALM1 binding fluorescence, higher = more signal.
The target is the same in assay [15]. Description: small molecules binding Ca-loaded calmodulin-1 – biochemical, small-molecule microarray, Cy5-labelled CALM1, plus calcium, artefact control for SMM control-protein annotation, profiling panel (AID 1112).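 Also: score merges spot fluorescence with signal to noise from triplicate slides.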 The conditions noted are these: Cy5-CALM1 binding fluorescence, higher = more signal.
Assay [16] in a line: probe aWnt5a binding to arrayed compounds – biochemical, biotinylated probe, 635/667 nm fluorescence, primary screen (AID 1113).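 Also: score merges 667 nm fluorescence intensity with signal-to-noise per printed feature.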 To be noted: small-molecule microarray, higher = more signal.
Assay [17] can be described thus: probe aShh binding to arrayed compounds – biochemical, biotinylated probe, 635/667 nm fluorescence, primary screen (AID 1114).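 Also: probe is biotin-labelled aShh protein from a stem cell growth factor screen; measures binding of labelled protein to compounds printed on the slide; score merges feature fluorescence at 667 nm with signal-to-noise.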 The conditions noted are these: small-molecule microarray, higher = more signal.
Assay [18] is described as follows: probe aNog binding to arrayed compounds – biochemical, biotinylated probe, 635/667 nm fluorescence, primary screen (AID 1115).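 Also: probe is biotinylated aNog protein used at 0.15 µg/mL for 1 h at 4 C; z-score combines 667 nm fluorescence of each spot with its signal to noise.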 The conditions noted are these: small-molecule microarray, higher = more signal.
For assay [19], the target named is Torsin-1A-interacting protein 1 (Homo sapiens) (UniProt Q5JTV8). Description: compound microarray binding of lysate hLAP1 – cell lysate, small-molecule microarray, COS7 lysate, 635/667 nm fluorescence, primary screen (AID 1116). The conditions noted are these: 635 nm fluorescence, higher = more signal.
Torsin-1A-interacting protein 1 (Homo sapiens), sequence (Q5JTV8 whole entry, looked up): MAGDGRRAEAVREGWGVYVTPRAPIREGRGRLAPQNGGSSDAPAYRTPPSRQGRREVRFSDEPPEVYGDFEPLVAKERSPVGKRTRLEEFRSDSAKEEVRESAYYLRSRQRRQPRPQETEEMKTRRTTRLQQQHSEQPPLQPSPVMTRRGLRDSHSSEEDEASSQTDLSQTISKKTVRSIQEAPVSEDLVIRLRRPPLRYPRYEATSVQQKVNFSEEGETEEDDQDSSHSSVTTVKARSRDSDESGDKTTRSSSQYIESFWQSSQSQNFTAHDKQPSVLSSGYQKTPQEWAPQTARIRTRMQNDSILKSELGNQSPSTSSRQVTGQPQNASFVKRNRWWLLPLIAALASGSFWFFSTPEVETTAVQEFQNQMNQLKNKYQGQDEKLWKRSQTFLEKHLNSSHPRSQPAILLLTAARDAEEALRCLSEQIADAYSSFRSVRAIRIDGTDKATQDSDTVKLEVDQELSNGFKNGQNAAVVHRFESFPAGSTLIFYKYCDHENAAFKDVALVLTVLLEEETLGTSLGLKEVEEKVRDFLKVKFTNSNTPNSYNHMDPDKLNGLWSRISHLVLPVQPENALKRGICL
For assay [20], the target named is Alpha-bungarotoxin (Bungarus multicinctus) (UniProt P60615). The experiment in a line: compounds binding labelled alpha-BTX control protein – biochemical, small-molecule microarray, Alexa647 label, 635/667 nm fluorescence, artefact control for SMM control protein annotation, profiling panel (AID 1117). The conditions noted are these: alpha-BTX-A647 binding fluorescence, higher = more signal.
Alpha-bungarotoxin (Bungarus multicinctus), sequence (P60615 whole entry, looked up): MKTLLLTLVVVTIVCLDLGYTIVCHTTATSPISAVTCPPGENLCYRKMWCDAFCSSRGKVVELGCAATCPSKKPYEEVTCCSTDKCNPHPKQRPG

Activity calls are given as the source filed them.

Take `O=C(NCc1ccccc1)[C@@H]1c2ccccc2C(=O)N(Cc2ccccc2C(F)(F)F)[C@H]1c1ccc(CO)cc1`: the composite z-score was 1.61 in assay [1]; -0.299 in assay [2]; 0.752 in assay [3]; 0.112 in [5]; -0.076 in assay [6]; -0.406 in assay [7]. Besides, the composite z-score in [8] was -0.45; in assay [9], -1.09; in assay [10] it was 0.212; in assay [11], 0.966; in assay [13], -0.948; in [14], -0.526. For the same compound, the composite z-score in assay [15] is -0.317; in assay [16], -0.252; in assay [17], -0.419; in [18], -0.383; in assay [19] it was -0.934; in assay [20] it was -0.166. Moreover, the figures for the z-score in [4] and in [12] were -0.452 (inactive) and 0.129, respectively.
On to `CCOc1cc(C(O)C2C=CC3C(=O)N(c4ccccc4)C(=O)C3N2Nc2ccc(C#N)cc2)ccc1O` (stereo not given), for which the composite z-score in [1] was 0.146; in assay [2], 1.3; in [3], 0.643; in assay [5], 0.0415; in [6] it was -0.0102; in assay [7] it was -0.209. In addition, the composite z-score in assay [8] is 0.472; in assay [9] it was -0.454; in [10] it was 0.713; in assay [11] it was 0.0289; in assay [13] it was -0.0669; in [14], 1.81. Also, the composite z-score is 0.0646 in [15]; -0.261 in [16]; -0.315 in assay [17]; 0.0582 in assay [18]; 0.562 in assay [19]; 1.28 in assay [20]. Also, the z-score in [4] was 0.751 (inactive); in assay [12], -0.131.
Take `COCCOC(=O)N1C(=O)[C@@]2(c3ccccc31)[C@H](C(=O)N1CCN(c3ncccn3)CC1)[C@H]1C(=O)O[C@H](c3ccccc3)[C@H](c3ccccc3)N1[C@@H]2c1ccc(O)cc1`: the composite z-score amounted to 1.59 in [1]; 0.184 in assay [2]; 0.573 in assay [3]; 0.745 in [5]; 0.53 in [6]; 0.0611 in assay [7]. Besides, the composite z-score is -0.11 in assay [8]; 0.278 in assay [9]; -0.66 in assay [10]; 0.97 in [11]; 0.256 in assay [13]; 0.949 in [14]. In addition, the composite z-score in [15] was 0.166; in [16], -0.0735; in [17], 0.191; in assay [18] it was 0.893; in assay [19], 0.482; in assay [20], 1.72. In addition, the values for the z-score in assay [4] and in [12] were 0.554 (inactive) and -1.57, respectively.
`C=C(COC)/C(=C/C[C@H](OC(=O)c1ccncc1)c1ccccc1OCCO)c1cnc2ccccc2c1`: the composite z-score in [1] was 1.32; in assay [2], 0.29; in assay [3], -0.627; in assay [5], 1.45; in assay [6], 1.32; in assay [7], 0.788. Besides, the composite z-score in assay [8] was 1.48; in [9], 0.864; in [10], 1.54; in [11], 1.4; in assay [13], 0.76; in [14] it was -0.158. Moreover, the composite z-score in [15] is -0.857; in [16] it was -0.0405; in assay [17], -0.0626; in [18], 0.0481; in assay [19], 0.0493; in assay [20], 1.04. Also, the z-score is 0.321 (inactive) in assay [4] and -2.29 in [12].
`O=C1C2C=CC(C(O)c3ccc(Br)cc3)N(Nc3ccccc3F)C2C(=O)N1c1ccccc1` (stereo not given): the composite z-score in assay [1] is 0.708; in assay [2], 0.0952; in assay [3] it was 0.703; in assay [5], 0.118; in [6] it was 0.235; in assay [7], -0.309. Moreover, the composite z-score is 0.0807 in assay [8]; -0.325 in assay [9]; 0.404 in assay [10]; 0.861 in assay [11]; -0.134 in assay [13]; 0.0034 in assay [14]. Also, the composite z-score is 0.666 in assay [15]; -0.0718 in [16]; -0.0626 in assay [17]; -0.571 in assay [18]; -0.147 in assay [19]; 0.225 in [20]. Further, the values for the z-score in assay [4] and in assay [12] were -1.93 (inactive) and -0.445, respectively.
